“And” between values parts separate entries of the source, which are not always exact repeats. Equal entries are not always repeated. Screen size: about 5,500 compounds; about 2,000 (36%) were called active. About 18% were inconclusive and are not listed. No stated cut-off is given here; in the data, active means normalized growth mostly below about 0.91 (no sharp cut-off); inconclusive means no clear call, values can overlap the other calls; inactive means mostly above about 0.92. The list shows a part of the results.
Test: chemical genetic growth profiling, strain panel (AID 1159580);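 further: tested at 20 µM; growth read once vehicle control cultures reached saturation at 30 °C; 1 = growth at the plate median or of vehicle wells; lower values mean less growth of the strain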
Settings: S. cerevisiae deletion strains, growth OD

Measured: normalized growth

CN(C)CC[C@H](c1ccc(Cl)cc1)c1ccccn1
inactive: locus YAL013W, strain DEP1, active compounds read low 0.997 | locus YAL021C, strain ccr4, active compounds read low 0.99 | locus YAL026C, strain drs2, active compounds read low 1.01 | locus YAL030W, strain snc1, active compounds read low 1 | locus YBL061C, strain skt5, active compounds read low 1.01 | locus YBR009C, strain hhf1, active compounds read low 1.01 | locus YBR021W, strain FUR4, active compounds read low 0.995 | locus YBR023C, strain chs3, active compounds read low 0.996 | locus YBR171W, strain sec66, active compounds read low 0.998 | locus YBR229C, strain ROT2, active compounds read low 1 | locus YBR231C, strain swc5, active compounds read low 0.989 | locus YBR279W, strain paf1, active compounds read low 1.01 | locus YCL011C, strain gbp2, active compounds read low 0.993 | locus YCL016C, strain dcc1, active compounds read low 1.02 | locus YCL029C, strain bik1, active compounds read low 1 | locus YCL061C, strain MRC1, active compounds read low 1 | locus YCL069W, strain vba3, active compounds read low 1 | locus YCR088W, strain abp1, active compounds read low 0.989 | locus YDL005C, strain med2, active compounds read low 0.992 | locus YDL035C, strain GPR1, active compounds read low 1.02 | locus YDL040C, strain nat1, active compounds read low 1.01 | locus YDL074C, strain BRE1, active compounds read low 1.01 | locus YDL101C, strain DUN1, active compounds read low 0.998 | locus YDL134C, strain PPH21, active compounds read low 0.996 | locus YDL185W, strain tfp1, active compounds read low 0.985 | locus YDL192W, strain arf1, active compounds read low 1 | locus YDR001C, strain nth1, active compounds read low 0.999 | locus YDR069C, strain doa4, active compounds read low 1.01 | locus YDR101C, strain arx1, active compounds read low 0.998 | locus YDR137W, strain rgp1, active compounds read low 1.03 | locus YDR150W, strain NUM1, active compounds read low 1.01 | locus YDR159W, strain sac3, active compounds read low 1 | locus YDR162C, strain NBP2, active compounds read low 1.01 | locus YDR195W, strain ref2 1.01 | locus YDR297W, strain sur2, active compounds read low 1.01 | locus YDR318W, strain mcm21, active compounds read low 0.985 | locus YDR334W, strain swr1, active compounds read low 1 | locus YDR335W, strain msn5, active compounds read low 1 | locus YDR388W, active compounds read low 0.991 | locus YDR392W, strain spt3, active compounds read low 1.01 | locus YDR502C, strain sam2, active compounds read low 1.01 | locus YEL003W, strain gim4, active compounds read low 1.01 | locus YEL037C, strain rad23, active compounds read low 0.992 | locus YEL061C, strain CIN8 (second series), active compounds read low 1 | locus YEL061C, strain CIN8, active compounds read low 1 | locus YER015W, strain faa2, active compounds read low 1.01 | locus YER016W, strain bim1, active compounds read low 0.99 | locus YER110C, active compounds read low 0.98 | locus YER111C, strain swi4, active compounds read low 0.994 | locus YER155C, strain BEM2 (second series), active compounds read low 1.01 | locus YER155C, strain BEM2, active compounds read low 1 | locus YER167W, strain BCK2, active compounds read low 1.01 | locus YFR010W, strain ubp6, active compounds read low 0.991 | locus YGL078C, strain dbp3, active compounds read low 1 | locus YGL086W, strain mad1, active compounds read low 1.01 | locus YGL167C, strain pmr1, active compounds read low 0.985 | locus YGL173C, strain kem1, active compounds read low 0.998 | locus YGL227W, strain vid30, active compounds read low 1.01 | locus YGL240W, strain doc1, active compounds read low 1.01 | locus YGL248W, strain PDE1, active compounds read low 0.997 | locus YGL253W, strain hxk2, active compounds read low 1.01 | locus YGR078C, strain PAC10, active compounds read low 1.01 | locus YGR135W, strain pre9, active compounds read low 1 | locus YGR229C, strain SMI1, active compounds read low 1.01 | locus YGR252W, strain gcn5, active compounds read low 0.959 | locus YHR013C, strain ard1, active compounds read low 1.01 | locus YHR027C, strain rpn1, active compounds read low 0.998 | locus YHR030C, strain SLT2, active compounds read low 1 and 0.993 | locus YHR079C, strain IRE1 (second series), active compounds read low 0.993 | locus YHR079C, strain IRE1, active compounds read low 1 | locus YHR094C, strain hxt1, active compounds read low 0.99 | locus YHR129C, strain ARP1, active compounds read low 0.999 | locus YHR142W, strain chs7, active compounds read low 1.02 | locus YHR200W, strain rpn10, active compounds read low 0.992 | locus YIL066C, strain RNR3, active compounds read low 1.01 | locus YIL073C, strain SPO22, active compounds read low 0.992 | locus YIL125W, strain kgd1, active compounds read low 0.999 | locus YIR030C, strain dcg1, active compounds read low 0.991 | locus YJL092W, strain hpr5, active compounds read low 1.01 | locus YJL095W, strain BCK1 (second series), active compounds read low 0.997 | locus YJL095W, strain BCK1, active compounds read low 1 | locus YJL115W, strain asf1, active compounds read low 1.01 | locus YJL129C, strain trk1, active compounds read low 1.01 | locus YJL134W, strain LCB3, active compounds read low 1.01 | locus YJL154C, strain vps35, active compounds read low 1.01 | locus YJL164C, strain tpk1, active compounds read low 0.992 | locus YJL166W, strain qcr8, active compounds read low 0.985 | locus YJL168C, strain set2, active compounds read low 0.993 | locus YJL187C, strain SWE1 (second series), active compounds read low 1.01 | locus YJL187C, strain SWE1, active compounds read low 1.01 | locus YJR043C, strain POL32, active compounds read low 0.984 | locus YJR066W, strain TOR1, active compounds read low 0.993
